Screening results as filed in PubChem.
GPT2 inh: blocks human glutamate pyruvate transaminase 2 | Q8TD30 | Recombinant GPT2, coupled pyruvate oxidase/HRP Amplex Red fluorescence | Potency, µM (doses to about 57.7 µM), most hits filed as inhibitors | actives 0.25% (n = 100,000) | AID 1671188; also: nearly all actives have a fitted effect of over 60% in size
Target sequence (Q8TD30 whole entry, looked up): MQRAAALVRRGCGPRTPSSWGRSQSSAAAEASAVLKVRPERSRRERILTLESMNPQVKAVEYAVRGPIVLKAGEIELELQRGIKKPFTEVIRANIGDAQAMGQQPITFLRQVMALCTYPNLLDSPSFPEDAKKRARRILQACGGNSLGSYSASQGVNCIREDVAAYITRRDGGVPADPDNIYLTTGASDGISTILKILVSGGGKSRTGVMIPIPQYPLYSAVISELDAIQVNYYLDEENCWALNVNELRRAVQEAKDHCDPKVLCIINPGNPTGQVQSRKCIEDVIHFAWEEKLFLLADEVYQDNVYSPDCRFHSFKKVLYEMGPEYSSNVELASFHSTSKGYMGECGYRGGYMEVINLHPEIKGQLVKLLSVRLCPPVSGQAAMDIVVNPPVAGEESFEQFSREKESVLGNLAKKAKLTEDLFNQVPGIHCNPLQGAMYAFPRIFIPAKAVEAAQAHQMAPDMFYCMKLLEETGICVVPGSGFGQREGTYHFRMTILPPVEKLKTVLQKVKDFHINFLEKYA
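Inhibition is scored from Amplex Red fluorescence generated when pyruvate oxidase and HRP act on pyruvate released by GPT2. Reactions contain 10ng/uL enzyme, 250uM a-KG and 2mM L-alanine and run 30 min at room temperature.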
NIH3T3 tox: cytotoxic compounds in NIH 3T3 cells. NIH 3T3 viability, CellTiter-Glo ATP luminescence, 48-72 h. Potency, µM (doses to about 96.7 µM), hits mostly inhibitors. actives 4.3% (n = 94,000); also: nearly all actives have a fitted effect of over 55% in size
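Cytotoxicity was measured by CellTiter-Glo ATP luminescence after 48 or 72 h compound exposure at 37 °C. Mouse NIH 3T3 fibroblasts were seeded at 400 cells/well and dosed by 23 nL pin transfer.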
NPR1 antag: antagonists of human natriuretic peptide receptor Npr1 | AID 1347048 | actives 1.6% (n = 76,000) | HEK293 hNpr1 GloSensor cGMP, ANP-stimulated luminescence | P16066 | Potency, µM (titrated, usually from 46.3 µM), usual class: inhibitors; calls by dose curve; also: nearly all actives have a fitted effect of over 60% in size
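HEK293 cells stably expressing human Npr1 and cGMP GloSensor pGS-40F, loaded 2 h with 2% GloSensor reagent, given compound 30 min at room temperature. Luminescence read before and 20 min after 0.1 nM hNppA.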
Luciferase inh: inhibitors of firefly (Photinus pyralis) luciferase | P08659 | purified P. pyralis luciferase, luminescence, biochemical | Potency, µM (top dose mostly 115 µM), hits mostly inhibitors | actives 2.5% (n = 76,000); also: nearly all actives have a fitted effect of over 65% in size
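Biochemical qHTS: compound (6-point titration) added to 10uM D-luciferin plus 10uM ATP in Tris acetate pH 7.5 buffer with Mg, Tween-20 and BSA, then purified enzyme at 10nM; light output imaged.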
HEK cytotox: HEK 293 cell cytotoxicity; HEK 293 viability, ATP luminescence (CellTiter-Glo), 48-72 h; Potency, µM (series often up to 115 µM), actives largely listed as inhibitors; actives 6.6% (n = 94,000); AID 1345083; also: nearly all actives have a fitted effect of over 60% in size
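Viability of HEK 293 cells, plated at 250 cells/well, was judged by cellular ATP after compound treatment for 48 or 72 hr. Luminescence was imaged 10 min after CellTiter-Glo addition at room temperature.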
Each line names hits and unclear results; the compound was inactive in the other large screens. Shown are actives, neighbours in structure and some others; about 10% of the full set was active somewhere. Unless noted, calls follow the shape of the dose curve; as a rule, active = well fitted curve in the direction sought with a large enough effect; inconclusive = small, poorly fitted or top-dose-only effect, or another doubt; inactive = no such curve, though single readings can be large; an effect the other way counts as inactive or inconclusive.

Cc1nc(-c2ccc(N(C)C)cc2)cc([C@H]2CN3CC[C@H]2C[C@@H]3CNC(=O)NC(C)C)n1	NIH3T3 tox 89µM, HEK cytotox inconclusive
COc1cncc(CN2CCC3(CC2)C(=O)Nc2cc(OCC4CC4)c(OC)cc23)c1	NIH3T3 tox inconclusive, HEK cytotox inconclusive
Cc1ccc([C@H]2CN(C(=O)C(=O)c3cccn3C)[C@@H]3C4CCN(CC4)[C@H]23)cc1	none
O=C(C1CC1)N1C[C@H]2CN(Cc3cccnc3)C[C@@]2(C(=O)O)C1	none
O=[S+]1([O-])NCC2(CCN(Cc3ccccn3)C2)Oc2ncccc21 (configuration not stated)	none (no result: NPR1 antag, Luciferase inh)
O=C(Nc1nccs1)[C@H]1CN2CC[C@H]1C[C@@H]2Cn1cc(-c2ccccc2)nn1	none
CCCNC(=O)OC[C@H]1C[C@@H]2CCN1C[C@@H]2c1cc(-c2ccc(F)cc2)nc(C)n1	NIH3T3 tox inconclusive, HEK cytotox inconclusive
O=C1NCc2ccccc2CC12CCCN2Cc1ccc(Br)cn1 (configuration not stated)	none (no result: NPR1 antag, Luciferase inh)
COc1ccc(-c2cn(C[C@H]3C[C@@H]4CCN3C[C@@H]4C(=O)NC3CC3)nn2)cc1	none
Cc1ccc(C)c(S(=O)(=O)N2[C@H]3CC[C@@H]2c2cnc(-c4ccccc4)nc2C3)c1	NPR1 antag inconclusive
COc1cc2c(cc1OCc1ccccc1)N(C(=O)c1ccccc1OC)CC21CCN(C)CC1	NIH3T3 tox 28µM, HEK cytotox 79µM
CCOC(=O)CCNC(=O)N1[C@H]2CC[C@@H]1c1cnc(-c3ccccc3)nc1C2	none
COc1cc2c(cc1Oc1cccc(N(C)C)c1)NC(=O)C21CCN(C(=O)c2cccnc2)CC1	GPT2 inh inconclusive, HEK cytotox inconclusive
O=C(NC1CCCCC1)N1C[C@@H]2C[C@H](C1)c1c(/C=C/c3ccc(Cl)cc3)ccc(=O)n1C2	none
CC[C@H]1/C=C\C=C/C[C@@H](C)[C@H](O)[C@@](C)(O)C(=O)[C@@H](C)[C@H](O)[C@@H](C)C(=O)[C@@H](C)[C@H](O)[C@@H](C)/C=C\C(=O)O[C@@H]2[C@H](C)[C@H](CC1)O[C@]1(CC[C@H](C)[C@H](C[C@@H](C)O)O1)[C@H]2C	none (no result: NIH3T3 tox, NPR1 antag, Luciferase inh, HEK cytotox)
COc1ccc(CC(=O)N2CCN(Cc3ccccc3-c3cccnc3)CC2)cc1	NIH3T3 tox inconclusive, HEK cytotox inconclusive (no result: NPR1 antag, Luciferase inh)
CN1CCNc2cc(Nc3ccncc3)ncc2C1	NIH3T3 tox inconclusive, HEK cytotox inconclusive
CC(C)(C)c1ccc(-c2cn(C[C@H]3CC4CCN3C[C@@H]4C(=O)NC3CCCCC3)nn2)cc1 (some centres not stated)	NIH3T3 tox inconclusive, HEK cytotox 32µM
COc1ccc(-c2cc([C@H]3CN4CC[C@H]3C[C@@H]4CNC(=O)N3CCOCC3)n(C)n2)cc1OC	GPT2 inh inconclusive
CCC1(N2CCN(C(=O)COc3cccc(Cl)c3)CC2)CCN(S(C)(=O)=O)C1 (configuration not stated)	NIH3T3 tox inconclusive, HEK cytotox inconclusive
COc1ccccc1-c1cc([C@H]2CN3CC[C@H]2C[C@@H]3COC(=O)Nc2cccc(C(C)=O)c2)nc(C)n1	NIH3T3 tox inconclusive, HEK cytotox 89µM
CN(CCc1ccccn1)C[C@H]1CN2CC[C@H]1C[C@@H]2CNC(=O)Nc1ccsc1	none
CCC(CC)C(=O)NC[C@H]1C[C@@H]2CCN1C[C@@H]2c1cc(-c2ccccc2Br)nc(C)n1	HEK cytotox inconclusive
CCCNC(=O)OC[C@H]1C[C@@H]2CCN1C[C@@H]2c1cc(-c2cccs2)nc(C)n1	NIH3T3 tox inconclusive, HEK cytotox 112µM
c1ccc2c(c1)Sc1ccccc1N2CC1CN2CCC1CC2 (configuration not stated)	none (no result: NIH3T3 tox, NPR1 antag, Luciferase inh, HEK cytotox)
O=C(Nc1ccccc1)[C@H]1CN2CCC1C[C@@H]2Cn1cc(CSc2ccccc2)nn1 (some centres not stated)	GPT2 inh inconclusive, NIH3T3 tox 100µM, HEK cytotox 100µM
C=C[C@H]1CN2CC[C@H]1C[C@@H]2CNC(=O)Nc1cccc(C(F)(F)F)c1	NIH3T3 tox inconclusive, HEK cytotox 100µM
Cc1nc(-c2cccs2)cc([C@H]2CN3CC[C@H]2C[C@@H]3COC(=O)Nc2cccc(C(F)(F)F)c2)n1	NIH3T3 tox inconclusive, NPR1 antag inconclusive, HEK cytotox 11µM
